Records with an inconclusive call do not appear. Calls of active or inactive are those of the source. Calls follow the shape of the dose curve; as a rule, active = well fitted inhibition curve with a large enough effect; inconclusive = small, poorly fitted or top-dose-only effect; inactive = flat fitted curve, though single readings scatter.
How the values were obtained:
Assay in all cases: qHTS profiling for inhibitors of Plasmodium falciparum proliferation (AID 504749); also: nearly all actives have a fitted effect of over 60% in size
Conditions in all cases: P. falciparum in erythrocytes, SYBR Green DNA, 72 h; series mostly up to 12.8 µM
ATS95 = test system: ATS95
How it was run: (§1)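 Parasite proliferation within erythrocytes, 72 h exposure. Endpoint: SYBR Green I fluorescence after overnight lysis at room temperature. Controls: 0.29 uM artemisinin, DMSO.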

CP192 = test system: CP192
How it was run: as §1

CP211 = test system: CP211
How it was run: as §1

CP260 = test system: CP260
How it was run: as §1

CP262 = test system: CP262
How it was run: as §1

CP266 = test system: CP266
How it was run: as §1

CP268 = test system: CP268
How it was run: as §1

CP305 = test system: CP305
How it was run: as §1

CP325 = test system: CP325
How it was run: as §1

CP329 = test system: CP329
How it was run: as §1

DIV17 = test system: DIV17
How it was run: as §1

DIV30 = test system: DIV30
How it was run: as §1

Dd2 = test system: Dd2
How it was run: as §1

P93_24 = test system: P93_24
How it was run: as §1

P94_40 = test system: P94_40
How it was run: as §1

PC15 = test system: PC15
How it was run: as §1

PC26 = test system: PC26
How it was run: as §1

TAB109 = test system: TAB109
How it was run: as §1

TAB165 = test system: TAB165
How it was run: as §1

W2 = test system: W2
How it was run: as §1

Measured: Potency
Potency is read from the fitted curve at half-maximal effect.

COc1ccc(C[C@@](C)(N)C(=O)O)cc1OC
inactive: all assays above

CC[C@](C)(CN(C)C)OC(=O)c1ccccc1
active: Dd2 5.01 µM | W2 2.87 µM
not listed: P93_24
inactive: all other assays above

O=C(N/N=C\c1ccc([N+](=O)[O-])o1)c1ccc(O)cc1
active: ATS95 3.16 µM | CP211 5.73 µM | CP260 2.51 µM | CP268 5.73 µM | CP305 2.56 µM | CP329 5.73 µM | DIV17 2.28 µM | DIV30 5.1 µM | Dd2 3.55 µM | P93_24 2.82 µM | P94_40 3.55 µM | PC15 2.82 µM | PC26 5.73 µM | TAB109 2.24 µM | TAB165 3.16 µM | W2 1.81 µM

CC1=C(C(=O)O)N2C(=O)[C@@H](NC(=O)[C@@H](N)c3ccc(O)cc3)[C@@H]2SC1
not listed: CP211
inactive: all other assays above

O[C@@](CCN1CCCC1)(c1ccccc1)C1CCCCC1
inactive: CP192 | CP260 | CP262 | CP266 | CP268
active: DIV17 3.22 µM | W2 0.455 µM

CO[C@H]1[C@H](O[C@H]2O[C@@H](C)[C@@H](O[C@@H]3C[C@](C)(O)[C@H](O)[C@H](C)O3)[C@@H](N(C)C)[C@@H]2O)[C@@H](CC=O)C[C@@H](C)[C@@H](O[C@H]2CC[C@H](N(C)C)[C@H](C)O2)/C=C\C=C/C[C@@H](C)OC(=O)C[C@H]1O
active: TAB109 1.58 µM | W2 3.22 µM
inactive: CP192 | CP329 | DIV17 | DIV30 | Dd2 | PC15 | PC26 | TAB165

CN[C@H]1[C@H](O)[C@@H](O[C@@H]2[C@H](O)[C@@H](O[C@H]3OC(CN)=CC[C@H]3N)[C@@H](N)C[C@H]2N)OC[C@@]1(C)O
inactive: all assays above

CCOC(=O)[C@H](CCc1ccccc1)N[C@@H](C)C(=O)N1[C@H](C(=O)O)C[C@H]2CCC[C@@H]21
not listed: CP329 | DIV30
inactive: all other assays above

C[C@H]1CS(=O)(=O)CCN1/N=C\c1ccc([N+](=O)[O-])o1
not listed: CP260 | DIV17 | TAB109 | W2
inactive: all other assays above

C[C@@H]1O[C@H](O[C@@H]2\C=C/C=C\C=C/C=C\C[C@H](C)OC(=O)/C=C\[C@H]3O[C@@H]3C[C@H](O)C[C@]3(O)C[C@@H](O)[C@@H](C(=O)O)[C@H](C2)O3)[C@@H](O)[C@H](N)[C@@H]1O (stereo in doubt)
not listed: CP268
inactive: all other assays above

Cn1nnnc1SCC1=C(C(=O)O)N2C(=O)[C@@H](NC(=O)[C@@H](O)c3ccccc3)[C@@H]2SC1
inactive: all assays above

Cc1ccc2c(c1)c1c3n2CCN[C@H]3CCC1
active: DIV17 12 µM
not listed: DIV30 | Dd2 | P94_40 | PC15 | PC26 | TAB109 | TAB165 | W2
inactive: all other assays above

NC[C@@H]1O[C@H](O[C@@H]2[C@H](O[C@@H]3O[C@H](CO)[C@@H](O)[C@@H]3O)[C@@H](O)[C@@H](N)C[C@H]2N)[C@@H](N)[C@H](O)[C@@H]1O
inactive: all assays above

CC(C)(C)NC[C@@H](O)COc1ccccc1C1CCCC1
active: ATS95 3.55 µM | CP192 6.42 µM | CP260 3.16 µM | CP325 4.55 µM | DIV17 3.22 µM | DIV30 5.73 µM | Dd2 1.58 µM | P93_24 2.24 µM | P94_40 3.98 µM | PC15 2.51 µM | PC26 6.42 µM | TAB109 3.16 µM | TAB165 3.55 µM | W2 0.572 µM

CC(C)(C)NC(=O)[C@@H]1CC[C@@H]2[C@@H]3CC[C@@H]4NC(=O)C=C[C@@]4(C)[C@H]3CC[C@]21C
inactive: all assays above

C1CCN2C[C@@H]3C[C@@H](CN4CCCC[C@H]34)[C@H]2C1
not listed: W2
inactive: all other assays above

Cc1ncc([N+](=O)[O-])n1C[C@H](O)CCl
not listed: TAB109
inactive: all other assays above

Cc1onc(-c2ccccc2Cl)c1C(=O)N[C@H]1C(=O)N2[C@H]1SC(C)(C)[C@H]2C(=O)O
not listed: CP266
inactive: all other assays above

CC[C@H]1NC(=O)c2cc(S(N)(=O)=O)c(Cl)cc2N1
not listed: PC26
inactive: all other assays above

CC(=C(CCOP(=O)(O)O)SC(=O)c1ccccc1)N(C=O)Cc1cnc(C)nc1N
inactive: all assays above

C=C1c2c(Cl)ccc(O)c2C(O)=C2C(=O)[C@@]3(O)C(O)=C(C(N)=O)C(=O)[C@@H](N(C)C)[C@@H]3[C@@H](O)[C@H]12
active: Dd2 2.24 µM | W2 6.42 µM
not listed: CP260 | P93_24 | PC26 | TAB109 | TAB165
inactive: all other assays above

CC(=O)OCC(=O)[C@@]12OC(C)(C)O[C@@H]1C[C@H]1[C@H]3C[C@H](F)C4=CC(=O)C=C[C@@]4(C)[C@]3(F)[C@H](O)C[C@@]12C
inactive: all assays above

NC[C@@H]1O[C@H](O[C@H]2[C@H](O)[C@H](O[C@@H]3O[C@H](CO)[C@@H](O)[C@H](N)[C@@H]3O)[C@@H](N)C[C@H]2N)[C@@H](O)[C@H](O)[C@@H]1O
inactive: all assays above

— PubChem BioAssay (NCATS)
